The nature of assay [1]: ACEA_ER_80hr: ACEA Biosciences xCELLigence Real-Time Cell Analysis on Estrogen Receptor Agonism for Proliferation (AID 2282667; active = hit-call score of the fitted dose curve at least 0.9, where 1 is the maximum). The following applies: T47D proliferation, impedance (xCELLigence), 80 h. In outline:
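Real-time impedance growth kinetics of human T-47D breast cells read 80 h after dosing, gain-of-signal fitted relative to DMSO. Compounds: 1:4 serial series, top final concentration 100 uM, n = 2.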

Assay [2] can be described thus: ATG_CRE_CIS: Attagene CIS-FACTORIAL HepG2 Assay for human cAMP Responsive Element (CRE) binding protein 3 (AID 2282926). The following applies: HepG2 CRE cis-reporter, Attagene multiplexed mRNA; actives raise or lower the signal. An outline of the steps:
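Multiplexed transcription-unit reporters transfected into HepG2; 24 h dosing; RT-PCR/capillary electrophoresis fluorescence read-out; bidirectional fit vs DMSO.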

Assay [3] has as its target CCAAT/enhancer-binding protein beta (Homo sapiens) (UniProt P17676). In words: ATG_C_EBP_CIS: Attagene CIS-FACTORIAL HepG2 Assay for human CCAAT/Enhancer Binding Protein (C/EBP) beta (AID 2282927). To be noted: HepG2 Attagene cis-factorial transcription factor reporter; actives raise or lower the signal. In outline: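 Endogenous C/EBPb-driven reporter transcripts measured in transfected human HepG2 cells at 24 h via RT-PCR and capillary electrophoresis of labelled fragments. Activity fitted in both directions relative to DMSO baseline.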

Assay [4] is described as follows: ATG_CMV_CIS: Attagene CIS-FACTORIAL HepG2 Assay for human CMV (Internal Marker) (AID 2282928).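 Note: endpoint acts as a background internal control marker rather than a target.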 The following applies: HepG2 CMV promoter reporter, transcription factor profiling; actives raise or lower the signal. An outline of the steps: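 Cell system: HepG2, transiently transfected multiple reporter units under cis promoters. Exposure: 24 h. Detection: RT-PCR, FAM labeling, HpaI digestion, capillary electrophoresis. Analysis: bidirectional, DMSO baseline.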

Assay [5] is described as follows: ATG_DR4_LXR_CIS: Attagene CIS-FACTORIAL HepG2 Assay for human Liver X Receptor (LXR), DR4 submotif (AID 2282929). The following applies: HepG2 Attagene DR4 cis-reporter, mRNA transcription; actives raise or lower the signal. In outline: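 The endpoint is DR4-element-driven reporter transcripts after 24 h chemical exposure of transfected HepG2 cells. These were measured via RT-PCR and capillary electrophoresis, and gain or loss of signal was fitted relative to DMSO controls.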

In assay [6] the target is Aryl hydrocarbon receptor (Homo sapiens) (UniProt P35869). In words: ATG_Ahr_CIS: Attagene CIS-FACTORIAL HepG2 Assay for human Aryl Hydrocarbon Receptor (Ahr) (AID 2282930). The following applies: HepG2 AhR cis-factorial reporter transcription; actives raise or lower the signal. In outline: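 Reporter mRNA levels, quantified by RT-PCR and fluorescent capillary electrophoresis, reflect endogenous AhR transcriptional activity in HepG2 cells carrying transfected cis-promoter reporter constructs. Readout at 24 h post-dose; gain or loss fitted against DMSO baseline.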

The nature of assay [7]: ATG_AP_1_CIS: Attagene CIS-FACTORIAL HepG2 Assay for human Activator Protein 1 (AP-1) (AID 2282931). The following applies: HepG2 Attagene cis-factorial AP-1 reporter mRNA; actives raise or lower the signal. In outline: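 Readout is reporter transcript level from endogenous transcription factor activity, quantified by RT-PCR with fluorescent primer extension and capillary electrophoresis. Transiently transfected HepG2 cells, 24 h exposure. Curves fitted both directions versus DMSO.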

Assay [8] can be described thus: ATG_AP_2_CIS: Attagene CIS-FACTORIAL HepG2 Assay for human Activator Protein 2 (AP-2) (AID 2282932). The following applies: HepG2 AP-2 cis-reporter, Attagene transcription factor profiling; actives raise or lower the signal. In outline: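 Step one: transient transfection of HepG2 with reporter transcription units. Step two: 24 h chemical exposure. Step three: RNA extraction, RT-PCR, labelled fragment analysis by capillary electrophoresis; DMSO serves as baseline.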

The nature of assay [9]: ATG_BRE_CIS: Attagene CIS-FACTORIAL HepG2 Assay for human Bone Morphogenetic Protein (BMP) Response Element (BRE) (AID 2282933). To be noted: HepG2 BMP response element reporter, Attagene transcription factor profiling; actives raise or lower the signal. An outline of the steps: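 Endogenous transcription factor activity read in transiently transfected HepG2 cells after 24 h chemical exposure. Bidirectional curve fitting against DMSO; readout is reporter transcript level by RT-PCR with capillary electrophoresis of labelled products.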

In assay [10] the target is Transcription factor E2F1 (Homo sapiens) (UniProt Q01094). The assay is described as follows: ATG_E2F_CIS: Attagene CIS-FACTORIAL HepG2 Assay for human E2F Transcription Factor 1 (AID 2282935). To be noted: HepG2 Attagene cis-reporter, E2F reporter RNA transcripts; actives raise or lower the signal. An outline of the steps: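 Total RNA from 24 h-treated, reporter-transfected HepG2 cells undergoes DNase I treatment, oligo(dT) reverse transcription, PCR and 6-FAM primer extension before capillary electrophoresis.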

A short description of assay [11]: ATG_E_Box_CIS: Attagene CIS-FACTORIAL HepG2 Assay for human Enhancer Box (E-box) (AID 2282936). To be noted: HepG2 E-box cis-reporter transcription, actives raise or lower the signal. In outline:
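DMSO served as negative control and baseline for bidirectional fitting. Human hepatoma HepG2 cells, transiently transfected with cis-reporter constructs, were dosed 24 h; reporter mRNA read by RT-PCR and capillary electrophoresis.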

Assay [12] can be described thus: ATG_M_61_CIS: Attagene CIS-FACTORIAL HepG2 Assay for M61 Transcription Factor (Internal Marker) (AID 2282937). The following applies: HepG2 Attagene CIS-FACTORIAL M61 internal marker reporter; actives raise or lower the signal. An outline of the steps: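 Readout is reporter mRNA by RT-PCR, fluorescent primer extension and capillary electrophoresis, with gain or loss fitted relative to DMSO. Transfected HepG2 cells carrying endogenous-TF-driven cis reporters were exposed to chemicals for 24 hours.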

Assay [13] can be described thus: ATG_M_19_CIS: Attagene CIS-FACTORIAL HepG2 Assay for M19 Transcription Factor (Internal Marker) (AID 2282939). To be noted: HepG2 Attagene CIS-FACTORIAL M19 internal marker reporter; actives raise or lower the signal. An outline of the steps:
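Internal marker readout, fitted in both directions against DMSO, from HepG2 cells carrying transfected cis-element reporter constructs; RT-PCR and capillary electrophoresis of reporter mRNA after 24 h exposure.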

Assay [14] can be described thus: ATG_ERE_CIS: Attagene CIS-FACTORIAL HepG2 Assay for Estrogen Response Element (ERE) (AID 2282940). The following applies: HepG2 ERE cis-reporter, Attagene RNA transcript; actives raise or lower the signal. An outline of the steps:
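After 24 h compound treatment, RNA from transfected HepG2 cells was reverse-transcribed, reporter cDNA PCR-amplified, FAM-labelled, HpaI-cut and resolved by capillary electrophoresis. ERE-driven cis reporter transcripts reflect endogenous factors; gain or loss scored against DMSO.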

The nature of assay [15]: ATG_Ets_CIS: Attagene CIS-FACTORIAL HepG2 Assay for human Erythroblast Transformation Specific (ETS) (AID 2282941). The following applies: HepG2 ETS cis-reporter transcription, actives raise or lower the signal. An outline of the steps:
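After transient cis-reporter transfection, HepG2 cells receive test chemical for 24 h. Reporter mRNA levels, measured by RT-PCR and capillary electrophoresis fluorescence, are analysed bidirectionally relative to the DMSO baseline.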

The target in assay [16] is Hepatocyte nuclear factor 3-beta (Homo sapiens) (UniProt Q9Y261). In words: ATG_FoxA2_CIS: Attagene CIS-FACTORIAL HepG2 Assay for human Forkhead box A2 (FOXA2) (AID 2282942). The following applies: HepG2 cis-reporter transcription factor activity, 24 h; actives raise or lower the signal. In outline: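 Endogenous transcription factor activity is captured via cis-element-driven reporter transcripts in transfected HepG2. Total RNA taken at 24 h post-dosing; labelled RT-PCR products resolved by capillary electrophoresis. Gain or loss fitted versus DMSO.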

The nature of assay [17]: ATG_FoxO_CIS: Attagene CIS-FACTORIAL HepG2 Assay for human Forkhead box O (FoxO) (AID 2282943). To be noted: HepG2 Attagene cis-reporter, FoxO element, mRNA; actives raise or lower the signal. In outline:
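Endogenous transcription factor activity read from multiplexed cis-promoter reporter transcripts in transiently transfected HepG2, 24 h after dosing. Reporter RNA measured via RT-PCR plus capillary electrophoresis of FAM-labeled products; gain or loss relative to DMSO.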

Assay [18] in a line: ATG_GATA_CIS: Attagene CIS-FACTORIAL HepG2 Assay for human GATA Binding Protein (AID 2282944). To be noted: HepG2 GATA cis-element reporter, Attagene multiplex mRNA; actives raise or lower the signal. In outline: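 Reporter transcripts from a GATA cis-regulated unit, among multiplexed reporters in transfected HepG2 cells, were measured by RT-PCR with capillary electrophoresis after 24 h dosing. Induction or loss scored relative to DMSO.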

The target in assay [19] is Retinoic acid receptor alpha (Homo sapiens) (UniProt P10276). The assay is described as follows: ATG_DR5_RAR_CIS: Attagene CIS-FACTORIAL HepG2 Assay for human Retinoic Acid Receptor Alpha (RARE), DR5 submotif (AID 2282934). The following applies: HepG2 Attagene cis-factorial RARE DR5 reporter, mRNA; actives raise or lower the signal. In outline:
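Reporter transcripts from a DR5-regulated unit, measured via RT-PCR plus capillary electrophoresis, reflect endogenous RAR activity in transiently transfected human HepG2 liver cells. Exposure lasted 24 h; gain or loss of signal scored against DMSO.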

Assay [20] in a line: ATG_EGR_CIS: Attagene CIS-FACTORIAL HepG2 Assay for human Early Growth Response 1 (EGR1) (AID 2282938). The following applies: HepG2 Attagene CIS-FACTORIAL EGR reporter mRNA; actives raise or lower the signal. In outline:
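After 24 h compound exposure, RNA from reporter-transfected HepG2 cells was reverse-transcribed, PCR-amplified, fluorescently labelled and resolved by capillary electrophoresis. EGR1 reporter transcript changes, up or down, were fitted against DMSO, reflecting endogenous transcription-factor activity.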

In general, AC50 refers to the concentration at which the activity in the assay is half-maximal.

Records with an inconclusive call do not appear. Calls of active or inactive are those of the source. Rule for the calls, unless noted: active = hit-call score of the fitted dose curve at least 0.9, where 1 is the maximum; inactive = score below 0.9.

Sequence of CCAAT/enhancer-binding protein beta (Homo sapiens) (P17676 whole entry, looked up, the tested form may be a part): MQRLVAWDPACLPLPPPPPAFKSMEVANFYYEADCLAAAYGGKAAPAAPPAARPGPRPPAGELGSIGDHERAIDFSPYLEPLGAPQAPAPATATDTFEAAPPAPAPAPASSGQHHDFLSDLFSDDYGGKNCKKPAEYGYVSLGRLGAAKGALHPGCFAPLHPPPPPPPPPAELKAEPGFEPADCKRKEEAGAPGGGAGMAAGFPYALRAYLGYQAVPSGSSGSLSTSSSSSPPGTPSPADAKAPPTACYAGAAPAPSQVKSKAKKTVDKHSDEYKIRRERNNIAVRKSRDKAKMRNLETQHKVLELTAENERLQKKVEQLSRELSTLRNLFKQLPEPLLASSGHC
Sequence of Retinoic acid receptor alpha (Homo sapiens) (P10276 whole entry, looked up): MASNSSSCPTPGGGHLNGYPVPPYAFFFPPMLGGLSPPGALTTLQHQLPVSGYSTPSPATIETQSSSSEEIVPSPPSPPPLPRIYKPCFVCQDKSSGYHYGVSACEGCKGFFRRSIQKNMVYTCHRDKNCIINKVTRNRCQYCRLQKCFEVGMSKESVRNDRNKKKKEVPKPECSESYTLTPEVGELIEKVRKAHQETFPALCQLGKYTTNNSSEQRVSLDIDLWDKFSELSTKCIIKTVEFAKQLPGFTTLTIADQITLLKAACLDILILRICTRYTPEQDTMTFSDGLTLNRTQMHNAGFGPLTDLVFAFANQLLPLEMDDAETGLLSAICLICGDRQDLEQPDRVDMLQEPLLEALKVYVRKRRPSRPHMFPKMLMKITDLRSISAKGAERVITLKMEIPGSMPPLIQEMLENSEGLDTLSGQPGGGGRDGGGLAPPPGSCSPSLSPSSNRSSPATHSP
Sequence of Hepatocyte nuclear factor 3-beta (Homo sapiens) (Q9Y261 whole entry, looked up): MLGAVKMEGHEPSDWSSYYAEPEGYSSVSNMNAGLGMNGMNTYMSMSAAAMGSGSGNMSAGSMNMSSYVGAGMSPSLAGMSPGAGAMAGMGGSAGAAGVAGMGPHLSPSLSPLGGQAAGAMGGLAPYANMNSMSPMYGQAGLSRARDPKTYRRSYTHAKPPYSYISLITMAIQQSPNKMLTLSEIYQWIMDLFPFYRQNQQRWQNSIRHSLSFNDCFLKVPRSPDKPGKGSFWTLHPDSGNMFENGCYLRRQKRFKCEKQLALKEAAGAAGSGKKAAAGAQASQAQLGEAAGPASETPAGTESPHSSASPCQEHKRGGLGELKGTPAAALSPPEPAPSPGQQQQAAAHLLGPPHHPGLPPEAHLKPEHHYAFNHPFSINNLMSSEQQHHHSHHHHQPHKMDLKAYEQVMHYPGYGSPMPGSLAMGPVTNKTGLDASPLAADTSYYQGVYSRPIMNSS
Sequence of Transcription factor E2F1 (Homo sapiens) (Q01094 whole entry, looked up): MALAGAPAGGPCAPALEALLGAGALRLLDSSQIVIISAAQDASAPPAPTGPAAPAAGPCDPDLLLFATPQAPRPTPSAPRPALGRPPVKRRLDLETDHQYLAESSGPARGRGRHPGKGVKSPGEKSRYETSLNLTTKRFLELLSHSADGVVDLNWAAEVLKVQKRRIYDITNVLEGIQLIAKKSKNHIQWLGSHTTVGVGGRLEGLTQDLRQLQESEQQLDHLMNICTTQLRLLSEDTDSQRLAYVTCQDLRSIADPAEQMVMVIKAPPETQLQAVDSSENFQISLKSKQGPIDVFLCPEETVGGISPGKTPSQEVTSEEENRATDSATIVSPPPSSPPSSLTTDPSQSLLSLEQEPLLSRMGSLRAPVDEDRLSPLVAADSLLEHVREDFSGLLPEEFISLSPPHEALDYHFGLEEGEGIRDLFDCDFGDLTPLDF
Sequence of Aryl hydrocarbon receptor (Homo sapiens) (P35869 whole entry, looked up): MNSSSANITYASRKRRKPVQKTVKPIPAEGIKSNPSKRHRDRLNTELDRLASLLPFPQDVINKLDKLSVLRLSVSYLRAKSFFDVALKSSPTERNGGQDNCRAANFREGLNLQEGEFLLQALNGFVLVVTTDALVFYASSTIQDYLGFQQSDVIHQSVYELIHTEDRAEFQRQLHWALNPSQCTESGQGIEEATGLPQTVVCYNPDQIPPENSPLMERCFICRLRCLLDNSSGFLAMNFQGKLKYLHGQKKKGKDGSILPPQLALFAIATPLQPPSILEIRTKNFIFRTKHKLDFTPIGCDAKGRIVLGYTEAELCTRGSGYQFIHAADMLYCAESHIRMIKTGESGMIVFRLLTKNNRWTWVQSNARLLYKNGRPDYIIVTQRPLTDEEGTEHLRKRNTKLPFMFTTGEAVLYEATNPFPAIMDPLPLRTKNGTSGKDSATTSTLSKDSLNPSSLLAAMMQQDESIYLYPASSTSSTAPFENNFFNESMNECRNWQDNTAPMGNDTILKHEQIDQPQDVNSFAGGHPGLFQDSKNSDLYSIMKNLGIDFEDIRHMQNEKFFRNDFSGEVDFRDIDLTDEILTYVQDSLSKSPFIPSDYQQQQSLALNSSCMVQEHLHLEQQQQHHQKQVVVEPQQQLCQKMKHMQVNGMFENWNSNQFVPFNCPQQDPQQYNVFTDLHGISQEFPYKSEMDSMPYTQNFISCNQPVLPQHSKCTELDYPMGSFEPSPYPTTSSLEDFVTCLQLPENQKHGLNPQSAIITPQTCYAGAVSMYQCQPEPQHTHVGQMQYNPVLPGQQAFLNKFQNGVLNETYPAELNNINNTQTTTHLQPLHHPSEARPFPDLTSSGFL

For the compound `Nc1cccc(N)n1`, the compound was called inactive in assay [1], in assay [2], in [3], in [4], in assay [5] and in assay [7]. In addition, the outcome in assay [8], in assay [9], in [10], in [11], in assay [12] and in [13] was inactive. Further, the compound was called inactive in assay [14], in assay [15], in [16], in [17] and in [18]. In assay [6], the AC50 was 52.3 µM (active).
In the case of `O=C(OCc1ccccc1)c1ccc(O)cc1`, the AC50 in [1] was 10.5 µM (active); in [9], 123 µM (active); in assay [11], 171 µM (active); in [14], 8.77 µM (active). In addition, the call in [2], in assay [3], in assay [4], in assay [5], in assay [6] and in assay [7] was inactive. The result in assay [8], in assay [10], in [12], in [13], in assay [15] and in [16] was inactive. Also, the call in [17] and in [18] was inactive.
On to `O=C(Cl)c1ccc(C(=O)Cl)cc1`, for which the result in assay [1], in assay [2], in assay [3], in [4], in assay [5] and in assay [6] was inactive. The call in assay [7], in assay [8], in [19], in assay [10], in assay [11] and in assay [12] was inactive. The outcome in assay [20], in [13], in assay [14], in [15], in assay [16] and in assay [17] was inactive. In [18], the result was inactive.
In the case of `COC(=O)c1ccc(C(=O)OC)c(C(=O)OC)c1`, the result in assay [1], in assay [2], in assay [3], in assay [4], in assay [5] and in assay [6] was inactive. Besides, the compound was classed as inactive in assay [7], in [8], in [19], in [10], in assay [11] and in [12]. The compound was classed as inactive in assay [20], in [13], in assay [14], in assay [15], in assay [16] and in [17]. For the same compound, in assay [18], the call was inactive.
As to `CC1CCC(=O)C1=O` (configuration not stated), the compound was classed as inactive in assay [1], in assay [2], in assay [3], in assay [4], in assay [5] and in assay [6]. In addition, the compound was classed as inactive in assay [7], in [8], in assay [19], in assay [10], in assay [12] and in [20]. The result in [13], in [14], in assay [15], in [16], in assay [17] and in [18] was inactive.
With `CC(=O)/C=C/C1C(C)=CCCC1(C)C` (configuration not stated), the compound was called inactive in assay [1], in assay [2], in assay [3], in assay [4], in [5] and in [6]. The outcome in assay [7], in assay [8], in [9], in assay [10], in assay [11] and in assay [12] was inactive. The result in [20], in [13], in assay [15], in assay [16], in assay [17] and in assay [18] was inactive.
Turning to `CC(=O)OC(C)c1ccccc1` (configuration not stated), the compound was called inactive in [1], in [2], in assay [3], in [4], in assay [5] and in [6]. Further, the compound was classed as inactive in assay [7], in assay [8], in assay [19], in [10], in assay [11] and in [12]. Further, the compound was called inactive in assay [20], in [13], in assay [14], in assay [15], in assay [16] and in [17]. Moreover, in [18], the outcome was inactive.
Turning to `C=CCCCCCCCCC=O`, the call in assay [1], in assay [2], in [3], in assay [4], in assay [5] and in assay [6] was inactive. Besides, the compound was called inactive in assay [7], in [8], in [9], in assay [10], in assay [12] and in assay [20]. Besides, the call in assay [13], in assay [15], in assay [16], in [17] and in assay [18] was inactive. The AC50 in assay [14] was 88.7 µM (active).
